Measured values taken from ChEMBL document CHEMBL1157539, “Thousands of chemical starting points for antimalarial lead identification” (Nature, 2010).

Each compound was assayed on Plasmodium falciparum (assay: GSK_TCMDC: Inhibition of Plasmodium falciparum 3D7 in whole red blood cells, using parasite LDH activity as an index of growth. Test compounds present at 2uM).
Assay type: functional

Point of comparison: Cl.Oc1ccc2c(CNC3CCCCC3)c(O)ccc2c1CNC1CCCCC1, Inhibition 100%. Against it:
- CC(C)c1ccc(Cn2cc(-c3ccncc3)c3cc(OCc4ccccc4)ccc32)cc1.Cl — lower, 99%
- CCS(=O)(=O)O.N=C(N)NC(=O)Nc1ccc(Cl)c([N+](=O)[O-])c1 — lower, 97%
- Cc1nc(C)c(-c2cccc(Oc3ccc(Cl)cc3)c2)c(O)c1Br — lower, 96%
- Cc1nc2nc(N)nc(N)c2c(C)c1Cc1ccc([N+](=O)[O-])cc1.Cl — lower, 98%
- Cl.Oc1cc2ccccc2cc1CNC1CCCCC1 — lower, 98%
- CC(C)c1ccc2c(c1)C(=O)c1ccc(C(=O)O)cc1S2(=O)=O — lower, 93%
- CCCCC#Cc1cnc2nc(N)[nH]c(=O)c2n1 — lower, 89%
- CCC1=C(CC2NCCc3cc(OC)c(OC)cc32)CC2c3cc(OC)c(OC)cc3CCN2C1 (configuration not stated) [DIHYDROEMETINE] — the same, 100%
- CCOC(=O)c1nc2ccc(SC3CCCCC3)cn2c1Br — lower, 86%
- Cc1cc(O)c(-c2ccc(S(=O)(=O)c3ccc(Cl)cc3)cc2)c(C)n1 — lower, 92%
- Cc1nc(C)c(-c2ccc(Oc3cccc(OC(F)(F)F)c3)cc2)c(O)c1Cl — lower, 97%
- Cc1nc(N)nc(N)c1-c1ccc(Br)c(Br)c1 — lower, 94%
- COc1ccc(Cc2c(Cl)nc3nc(N)nc(N)c3c2C)c(OC)c1OC — lower, 98%
- Cl.Nc1ccncc1C(=O)NCCCCN1CCN(c2nsc3ccccc23)CC1 — the same, 100%
- COc1ccc2c(OC)cccc2c1CNCCCCCCNCc1c(OC)ccc2c(OC)cccc12.CS(=O)(=O)O — lower, 92%
- CC(=O)Oc1c(Cl)c(C)nc(C)c1-c1ccc(Oc2ccc(OC(F)(F)F)cc2)cc1 — lower, 97%
- CCCCOc1c(CCNCCCCNCCc2cc(OC)c3ccccc3c2OCCCC)cc(OC)c2ccccc12.CS(=O)(=O)O — lower, 91%
- Nc1nc(N)c2c3c(ccc2n1)CCC3 — lower, 92%
- CCC(C)c1cnc2nc(N)nc(N)c2c1C (configuration not stated) — lower, 97%
- COc1cc(Cc2cnc(N)nc2N)cc(OCCCCc2ccc([N+](=O)[O-])cc2)c1OC — lower, 88%
- COc1cc(Cc2cnc(N)nc2N)cc(OCCCCCCN)c1OC.Cl — lower, 96%

The compounds below were run on Plasmodium falciparum (assay: GSK_TCMDC: Inhibition of Plasmodium falciparum Dd2 in whole red blood cells, using parasite LDH activity as an index of growth. Test compounds present at 2uM).
Assay type: functional

Point of comparison: COc1ccc2c(OC)cccc2c1CNCCCCCCNCc1c(OC)ccc2c(OC)cccc12.CS(=O)(=O)O, Inhibition 28%. Against it:
- Nc1nc(N)c2c(Sc3ccccc3)cccc2n1 — lower, 0%
- Cc1[nH]c(C)c(-c2ccc(Oc3cccc(C(F)(F)F)c3)cc2)c(=O)c1Br — higher, 97%
- CCNC(=O)CCc1cccc(Br)c1 — higher, 54%
- Cc1nc(C)c(-c2ccc(Oc3ccc(Cl)cc3)cc2)c(O)c1I — higher, 49%
- CCCOc1cc2c(cc1OCCC)C(C=Cc1ccc(Cl)cc1Cl)=NC(C)C2.Cl (configuration not stated) — higher, 75%
- CC(C)(C)c1ccc(-c2nnc(N)nc2N)cc1 — lower, 0%
- Nc1nc(N)c2c(ccc3c2ccn3Cc2cccc(F)c2)n1 — higher, 99%
- Cc1nc(C)c(-c2ccc(Oc3cccc(OC(F)(F)F)c3)cc2)c(O)c1Br — higher, 96%
- Nc1nc(N)c2c(Oc3ccc(Cl)c(Cl)c3)cccc2n1 — lower, 22%
- N=C(NCC1CC1c1ccccc1)c1cccc(C(=N)NCC2CC2c2ccccc2)n1 (configuration not stated) — lower, 0%
- Cc1nc(C)c(-c2ccc(Sc3ccc(Cl)cc3)cc2)c(O)c1Br — higher, 97%
- CC(C)CNc1nc(N)nc2ccc3c(ccn3CC(C)C)c12 — higher, 51%
- C=CCn1ccc2c3c(N)nc(N)nc3ccc21 — higher, 91%
- CCc1cc(COc2ccc(CNCCC(C)C)cc2I)c(OCc2ccccc2)c(COc2ccc(CNCCC(C)C)cc2I)c1.Cl — lower, 15%
- CCCCc1cc(Cc2cnc(N)nc2N)cc(OC)c1OC.Cl — lower, 0%
- CC(C)(C)c1ccc(Cc2cccc3nc(N)nc(N)c23)cc1 — higher, 51%
- Cc1nc(C)c(-c2ccc(Oc3ccc(Cl)c(Cl)c3)cc2)c(O)c1Br — higher, 96%
- CCOc1cc(Cc2cnc(N)nc2N)cc(Br)c1OC — lower, 3%
- CC(C)c1ccc(Cn2cc(-c3ccncc3)c3cc(OCc4ccccc4)ccc32)cc1.Cl — higher, 88%
- CCS(=O)(=O)O.N=C(N)NC(=O)Nc1ccc(Cl)c([N+](=O)[O-])c1 — lower, 9%
- Cc1nc(C)c(-c2cccc(Oc3ccc(Cl)cc3)c2)c(O)c1Br — higher, 97%
- Cc1nc2nc(N)nc(N)c2c(C)c1Cc1ccc([N+](=O)[O-])cc1.Cl — lower, 11%
- Cl.Oc1cc2ccccc2cc1CNC1CCCCC1 — higher, 89%
- CC(C)c1ccc2c(c1)C(=O)c1ccc(C(=O)O)cc1S2(=O)=O — higher, 83%
- CCCCC#Cc1cnc2nc(N)[nH]c(=O)c2n1 — lower, 2%
- CCC1=C(CC2NCCc3cc(OC)c(OC)cc32)CC2c3cc(OC)c(OC)cc3CCN2C1 (configuration not stated) [DIHYDROEMETINE] — higher, 100%
- CCOC(=O)c1nc2ccc(SC3CCCCC3)cn2c1Br — lower, 3%
- Cc1cc(O)c(-c2ccc(S(=O)(=O)c3ccc(Cl)cc3)cc2)c(C)n1 — higher, 80%
- Cl.Oc1ccc2c(CNC3CCCCC3)c(O)ccc2c1CNC1CCCCC1 — higher, 100%
- Cc1nc(C)c(-c2ccc(Oc3cccc(OC(F)(F)F)c3)cc2)c(O)c1Cl — higher, 97%
- Cc1nc(N)nc(N)c1-c1ccc(Br)c(Br)c1 — lower, 1%
- COc1ccc(Cc2c(Cl)nc3nc(N)nc(N)c3c2C)c(OC)c1OC — lower, 0%
- Cl.Nc1ccncc1C(=O)NCCCCN1CCN(c2nsc3ccccc23)CC1 — lower, 9%
- CC(=O)Oc1c(Cl)c(C)nc(C)c1-c1ccc(Oc2ccc(OC(F)(F)F)cc2)cc1 — higher, 98%
- CCCCOc1c(CCNCCCCNCCc2cc(OC)c3ccccc3c2OCCCC)cc(OC)c2ccccc12.CS(=O)(=O)O — higher, 47%
- Nc1nc(N)c2c3c(ccc2n1)CCC3 — lower, 2%
- CCC(C)c1cnc2nc(N)nc(N)c2c1C (configuration not stated) — lower, 1%
- COc1cc(Cc2cnc(N)nc2N)cc(OCCCCc2ccc([N+](=O)[O-])cc2)c1OC — lower, 4%
- COc1cc(Cc2cnc(N)nc2N)cc(OCCCCCCN)c1OC.Cl — lower, 0%
